Assay outcomes deposited in PubChem BioAssay by The Scripps Research Institute Molecular Screening Center.
In the library only some 1.1% were active in any assay of this set; here they are far more common.
OPRM1-OPRD1 inv: mu-delta opioid heterodimer inverse agonism | P35372+P41143 | cell-based MOR-DOR heterodimer luminescence | inhibition, % at 9.3 µM | hit rate 0.21% among 340,000; in the data active means inhibition above about 22%, passing the limit was not always enough
HTR5A inv ctr: HTR5A inverse agonism, opioid heterodimer counter-screen; P47898; HTR5A cell line, luminescence; inhibition, % at 9.3 µM; hit rate 0.083% among 340,000; AID 504634; in the data active means inhibition mostly above about 23%, no sharp cut-off; inactive means mostly below about 18%
Target sequence (P47898 whole entry, looked up): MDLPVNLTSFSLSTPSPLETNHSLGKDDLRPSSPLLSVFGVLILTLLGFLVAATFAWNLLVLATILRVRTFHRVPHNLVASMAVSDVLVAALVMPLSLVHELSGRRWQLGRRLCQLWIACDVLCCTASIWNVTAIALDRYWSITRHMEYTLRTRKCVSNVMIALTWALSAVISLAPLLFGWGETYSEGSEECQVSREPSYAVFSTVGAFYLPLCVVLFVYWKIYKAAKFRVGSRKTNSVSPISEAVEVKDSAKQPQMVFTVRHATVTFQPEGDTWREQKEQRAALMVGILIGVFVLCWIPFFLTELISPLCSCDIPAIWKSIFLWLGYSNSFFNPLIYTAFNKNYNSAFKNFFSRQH
HTR5A ag ctr: HTR5A agonism, opioid heterodimer counter-screen; P47898; HTR5A agonist assay, luminescence, cell-based; activation, % at 9.3 µM; hit rate 0.61% among 340,000; AID 504692; in the data active means activation mostly above about 9.5%, no sharp cut-off; inactive means mostly below about 7.6%
MOR-DOR ag-1: agonists of human mu-delta opioid receptor heterodimerization. P35372+P41143. cells, OPRM1-OPRD1 heterodimerization, luminescence. activation, % at 9.3 µM. hit rate 0.3% among 340,000. AID 504326
MOR-DOR ag-2: opioid heterodimer agonism, HTR5A counter-screen; shares compounds with HTR5A ag ctr; U2OS counter-screen cells, complementation luminescence, 3 h; activation, % at 9.3 µM; hit rate 13% among 800
HTR5A ag conf: confirmation of human HTR5A agonists. hit rate 17% among 800. HTR5A agonist cell assay, luminescence. activation, % at 9.3 µM. shares compounds with HTR5A ag ctr; in the data active means activation above about 17%
A number is an active result. Unless noted, no stated cut-off is given here; in the data, active means activation above about 18%; inactive means the rest.

Results for C=CCN1CCc2c(cc(O)c(O)c2Cl)C(c2ccccc2)C1 (stereo not drawn) ?
OPRM1-OPRD1 inv: inactive; HTR5A inv ctr: inactive; HTR5A ag ctr: 26; MOR-DOR ag-1: inactive; MOR-DOR ag-2: inactive; HTR5A ag conf: inactive

How did COc1cc(CCNc2ccc3nnc(-c4ccccc4)n3n2)cc(OC)c1OC do in these assays?
OPRM1-OPRD1 inv: inactive; HTR5A inv ctr: inactive; HTR5A ag ctr: 17; MOR-DOR ag-1: inactive; MOR-DOR ag-2: inactive; HTR5A ag conf: inactive

Results for CCC(C)(C)C1CCC(NC(=O)N2CCN(c3ccccc3O)CC2)CC1 (stereo not drawn) ?
OPRM1-OPRD1 inv: inactive; HTR5A inv ctr: inactive; HTR5A ag ctr: 15; MOR-DOR ag-1: inactive; MOR-DOR ag-2: inactive; HTR5A ag conf: inactive

What do the screens show for `Cc1nn(-c2ccc(Cl)cc2)c2sc(C(=O)N3CCN(c4ccccn4)CC3)cc12`?
OPRM1-OPRD1 inv: inactive; HTR5A inv ctr: inactive; HTR5A ag ctr: 22; MOR-DOR ag-1: inactive; MOR-DOR ag-2: inactive; HTR5A ag conf: inactive

How did CCOc1ccccc1N(CC(=O)NCCSc1ccccn1)S(=O)(=O)c1ccccc1 do in these assays?
OPRM1-OPRD1 inv: inactive; HTR5A inv ctr: inactive; HTR5A ag ctr: 25; MOR-DOR ag-1: inactive; MOR-DOR ag-2: 126; HTR5A ag conf: inactive

Results for CON/C=N/C(=S)Nc1ncc(C(F)(F)F)cc1Cl ?
OPRM1-OPRD1 inv: inactive; HTR5A inv ctr: inactive; HTR5A ag ctr: inactive; MOR-DOR ag-1: inactive

Results for C=CCN1CCc2c(cc(O)c(O)c2Br)[C@@H](c2ccccc2)C1 ?
OPRM1-OPRD1 inv: inactive; HTR5A inv ctr: inactive; HTR5A ag ctr: 57; MOR-DOR ag-1: inactive; MOR-DOR ag-2: inactive; HTR5A ag conf: 59

How did O=C(Cc1ccccc1)NN1C(=O)C2C3C=CC(C3)C2C1=O (stereo not drawn) do in these assays?
OPRM1-OPRD1 inv: inactive; HTR5A inv ctr: inactive; HTR5A ag ctr: inactive; MOR-DOR ag-1: inactive

What do the screens show for `COc1cc(OC)c(C(=O)OCC(=O)c2ccc3c(c2)NC(=O)CO3)cc1OC`?
OPRM1-OPRD1 inv: inactive; HTR5A inv ctr: inactive; HTR5A ag ctr: inactive; MOR-DOR ag-1: inactive

Results for CC1CN(c2ccccc2)CCN1C(=O)c1cc(COc2c(F)cccc2F)on1 (stereo not drawn) ?
OPRM1-OPRD1 inv: inactive; HTR5A inv ctr: inactive; HTR5A ag ctr: 14; MOR-DOR ag-1: inactive; MOR-DOR ag-2: inactive; HTR5A ag conf: 87

Results for C[n+]1cccc(/C=N/NC(=O)CC23CC4CC(CC(C4)C2)C3)c1 ?
OPRM1-OPRD1 inv: inactive; HTR5A inv ctr: inactive; HTR5A ag ctr: inactive; MOR-DOR ag-1: inactive

What do the screens show for `O=C(CSc1ccc(-c2ccc(F)cc2)nn1)NCc1ccco1`?
OPRM1-OPRD1 inv: inactive; HTR5A inv ctr: inactive; HTR5A ag ctr: 19; MOR-DOR ag-1: inactive; MOR-DOR ag-2: inactive; HTR5A ag conf: inactive

Results for O=C(COC(=O)c1ccc(O)cc1)c1ccc(S(=O)(=O)N2CCCCC2)cc1 ?
OPRM1-OPRD1 inv: inactive; HTR5A inv ctr: inactive; HTR5A ag ctr: inactive; MOR-DOR ag-1: inactive

How did CCOc1ccc(OCC(=O)N(CCC2=CCCCC2)c2c(N)n(Cc3ccccc3)c(=O)[nH]c2=O)cc1 do in these assays?
OPRM1-OPRD1 inv: inactive; HTR5A inv ctr: inactive; HTR5A ag ctr: inactive; MOR-DOR ag-1: inactive

How did CCn1c(SCC(=O)NC(=O)NC(C)(C)C)nc2ccccc21 do in these assays?
OPRM1-OPRD1 inv: inactive; HTR5A inv ctr: inactive; HTR5A ag ctr: inactive; MOR-DOR ag-1: inactive

How did CCCCCCCCCn1c2c(c(=N)c3c1CCC3)CCC2 do in these assays?
OPRM1-OPRD1 inv: inactive; HTR5A inv ctr: inactive; HTR5A ag ctr: 25; MOR-DOR ag-1: inactive; MOR-DOR ag-2: inactive; HTR5A ag conf: inactive

What do the screens show for `O=S1(=O)CCN2N=C(C34CC5CC(CC(C5)C3)C4)SC2=N1`?
OPRM1-OPRD1 inv: inactive; HTR5A inv ctr: inactive; HTR5A ag ctr: 18; MOR-DOR ag-1: inactive; MOR-DOR ag-2: inactive; HTR5A ag conf: inactive

What do the screens show for `Cc1cccc(Nc2nc(N)nc(CCl)n2)c1`?
OPRM1-OPRD1 inv: inactive; HTR5A inv ctr: inactive; HTR5A ag ctr: 20; MOR-DOR ag-1: inactive; MOR-DOR ag-2: 21; HTR5A ag conf: 31

What do the screens show for `COc1ccc(OC)c(NC(=O)c2cc(OC(C)=O)cc(C(=O)Nc3cc(OC)ccc3OC)c2)c1`?
OPRM1-OPRD1 inv: inactive; HTR5A inv ctr: inactive; HTR5A ag ctr: 18; MOR-DOR ag-1: inactive; MOR-DOR ag-2: inactive; HTR5A ag conf: inactive

How did O=C(N[C@H]1C/C=C\C[C@@H](CC(=O)N(CCO)Cc2ccccc2)C(=O)N[C@H](Cc2c[nH]c3ccccc23)COC1=O)OCC1c2ccccc2-c2ccccc21 do in these assays?
OPRM1-OPRD1 inv: inactive; HTR5A inv ctr: inactive; HTR5A ag ctr: inactive; MOR-DOR ag-1: inactive

What do the screens show for `Cc1ncccc1C(=O)N1CCCC(C(=O)c2ccc3c4c(cccc24)CC3)C1` (stereo not drawn)?
OPRM1-OPRD1 inv: inactive; HTR5A inv ctr: inactive; HTR5A ag ctr: inactive; MOR-DOR ag-1: inactive

How did COc1ccc(NC(=O)c2[nH]c(C)c(C(C)=O)c2C)cc1Cl do in these assays?
OPRM1-OPRD1 inv: inactive; HTR5A inv ctr: inactive; HTR5A ag ctr: inactive; MOR-DOR ag-1: inactive

What do the screens show for `COc1ccccc1C(=O)Nc1nnc(-c2ccccc2)s1`?
OPRM1-OPRD1 inv: inactive; HTR5A inv ctr: inactive; HTR5A ag ctr: inactive; MOR-DOR ag-1: inactive

What do the screens show for `COc1ccc(CNc2ncnc3sccc23)cc1OC`?
OPRM1-OPRD1 inv: inactive; HTR5A inv ctr: inactive; HTR5A ag ctr: inactive; MOR-DOR ag-1: inactive

How did Cc1cccc(C(=O)Nc2nnc(S(=O)(=O)N3CCC(C)CC3)s2)c1 do in these assays?
OPRM1-OPRD1 inv: inactive; HTR5A inv ctr: inactive; HTR5A ag ctr: inactive; MOR-DOR ag-1: inactive

Results for COc1ccc(-c2cn3c(C)c(C(=O)Nc4ccncc4)sc3n2)cc1 ?
OPRM1-OPRD1 inv: inactive; HTR5A inv ctr: inactive; HTR5A ag ctr: inactive; MOR-DOR ag-1: inactive

How did Cc1nn(Cc2ccc(F)cc2)c2sc(C(=O)Nc3nccs3)cc12 do in these assays?
OPRM1-OPRD1 inv: inactive; HTR5A inv ctr: inactive; HTR5A ag ctr: 21; MOR-DOR ag-1: inactive; MOR-DOR ag-2: inactive; HTR5A ag conf: inactive

Results for Cc1ccc2oc(=O)c3cnn(CC(=O)NC4CCCCC4C)c3c2c1 (stereo not drawn) ?
OPRM1-OPRD1 inv: inactive; HTR5A inv ctr: inactive; HTR5A ag ctr: 21; MOR-DOR ag-1: inactive; MOR-DOR ag-2: inactive; HTR5A ag conf: inactive

Results for O=C1OC(c2ccccc2)(c2ccc(O)cc2)c2ccccc21 (stereo not drawn) ?
OPRM1-OPRD1 inv: inactive; HTR5A inv ctr: inactive; HTR5A ag ctr: 22; MOR-DOR ag-1: inactive; MOR-DOR ag-2: inactive; HTR5A ag conf: inactive

Results for C(=N\Nc1nc2ccccc2[nH]1)/c1ccccn1 ?
OPRM1-OPRD1 inv: inactive; HTR5A inv ctr: inactive; HTR5A ag ctr: inactive; MOR-DOR ag-1: inactive

Results for C/C(=N\N=C1\NC(=O)CC(C(=O)O)S1)c1ccc(F)cc1 (stereo not drawn) ?
OPRM1-OPRD1 inv: inactive; HTR5A inv ctr: inactive; HTR5A ag ctr: inactive; MOR-DOR ag-1: inactive

What do the screens show for `Cc1ccc(S(=O)(=O)N(CC(=O)NCCSc2ccccn2)c2ccc(C)c(C)c2)cc1`?
OPRM1-OPRD1 inv: inactive; HTR5A inv ctr: inactive; HTR5A ag ctr: inactive; MOR-DOR ag-1: inactive

How did CN(C)S(=O)(=O)c1ccc(NC(=O)COc2cccc3c2OC(C)(C)C3)cc1 do in these assays?
OPRM1-OPRD1 inv: inactive; HTR5A inv ctr: inactive; HTR5A ag ctr: 24; MOR-DOR ag-1: inactive; MOR-DOR ag-2: inactive; HTR5A ag conf: 46
